Reference: PubChem BioAssay (NCI)
This is part of a sample that, as a whole, favours compounds with a hit. Of some 79,000 tested, about 15% had one in any assay. Rule as the data show it: active = growth inhibition above about 70%; inactive = the rest.

Key:
[1] = NCI Yeast Anticancer Drug Screen. Data for the rad50 strain (AID 155);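 also: 0% = growth of vehicle-only cultures of the same strain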; details: S. cerevisiae rad50 strain growth inhibition; at 50.0 µM; stronger effect = higher value
Summary of the method: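 DNA repair mutant yeast, compound exposure, growth read-out; inhibition is taken relative to vehicle.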

[2] = NCI Yeast Anticancer Drug Screen. Data for the mec2-1 strain (AID 157); details: S. cerevisiae mec2-1 strain, at 50.0 µM, stronger effect = higher value
Summary of the method: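 Cells of the genetically defined mec2-1 yeast strain are incubated with test compound. Inhibition of growth is calculated against vehicle-treated controls.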

[3] = NCI Yeast Anticancer Drug Screen. Data for the sgs1 mgt1 strain (AID 161);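 also: 0% = growth of cultures given vehicle only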; details: S. cerevisiae sgs1 mgt1 strain, at 50.0 µM, stronger effect = higher value
Summary of the method: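 Mutant yeast exposed to compound; growth scored against vehicle-only wells.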

[4] = NCI Yeast Anticancer Drug Screen. Data for the cln2 rad14 strain (AID 165);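 also: 0% = growth equal to vehicle treated cultures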; details: S. cerevisiae cln2 rad14 strain, at 50.0 µM, stronger effect = higher value
Summary of the method: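 The screen exposed genetically defined yeast (cln2 rad14) to test compounds and scored growth inhibition relative to vehicle-treated controls.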

[5] = NCI Yeast Anticancer Drug Screen. Data for the bub3 strain (AID 167); details: S. cerevisiae bub3 mutant strain, at 50.0 µM, stronger effect = higher value
Summary of the method: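 In this screen, a yeast mutant lacking normal mitotic checkpoint function is challenged with compound. Relative growth versus vehicle gives the inhibition value.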

[6] = NCI Yeast Anticancer Drug Screen. Data for the mlh1 rad18 strain (AID 175); details: S. cerevisiae mlh1 rad18 strain growth inhibition; at 50.0 µM; stronger effect = higher value
Summary of the method: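 Compound-treated yeast growth, normalised to vehicle controls. Strain bears defined DNA repair mutations.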

Measured: growth inhibition

O=C1C(NS(=O)(=O)c2ccccc2)=C(N(Cc2ccccc2)Cc2ccccc2)C(=O)c2ccccc21
inactive: [1] 9.1% | [2] 7.4% | [3] 26.1% | [4] 2.1% | [5] 8.95% | [6] -6.75%

CC(C)C(=NNC(N)=O)C(C)C
inactive: [1] 2.1% | [2] 2.2% | [3] -1.35% | [4] -3.7% | [5] -6.95% | [6] -8.4%

O=C(/C=C/c1ccc(O)cc1)OCC1OC(Oc2cc(O)c3c(c2)OC(c2ccc(O)cc2)CC3=O)C(O)C(O)C1O (stereo unspecified)
inactive: [1] 9.35% | [2] -7.45% | [3] 9.6% | [4] -16.1% | [5] 14.3% | [6] 5.1%

NCCCCCCN
inactive: [1] -50.6% | [2] -6.05% | [3] -36.6% | [4] -46.8% | [5] -45.5% | [6] -65%

CCc1ccccc1NC(=O)C(=O)C(C#N)c1ccccc1Cl (stereo unspecified)
inactive: [1] -7.2% | [2] -30.6% | [3] -17.6% | [4] 3.55% | [5] 6.3% | [6] -9.45%

Fc1ccc(-c2nnc(-c3ccc4ccccc4c3)o2)cc1
inactive: [1] 18.1% | [2] -11.3% | [3] 21.4% | [4] 12.2% | [5] 35.8% | [6] -1.3%

CN=C1c2ccccc2C(=O)c2c1c(O)n(C)c2O
inactive: [1] 3.05% | [2] -8.45% | [3] 0.9% | [4] 1.4% | [5] -2.75% | [6] -1%

O=c1[nH]c2cc(Cl)c(Cl)cc2c2ccc(Cl)cc12
inactive: [1] 12.2% | [2] -5.55% | [3] -0.35% | [4] -38% | [5] -15.6% | [6] -14.1%

C=CCOC(=O)COC(=O)C(C)(C)OC(C)=O
inactive: [1] -3.35% | [2] 10.3% | [3] -1.7% | [4] 10.9% | [5] 12.6% | [6] -5.9%

O=S1(=O)CCC(Br)c2ccccc21 (stereo unspecified)
inactive: [1] -5% | [2] -0.25% | [3] 0.4% | [4] -38.5% | [5] 8.6% | [6] -12.5%

CCN(CC)c1ncnc2c1cnn2C
inactive: [1] -14.8% | [2] -14.4% | [3] 8.75% | [4] 11% | [5] -15.9% | [6] -28%

COc1cc2c(c([N+](=O)[O-])c1)NC(=O)C(C)S2 (stereo unspecified)
inactive: [1] -11.3% | [2] -33.6% | [3] -19.4% | [4] 28.8% | [5] 2.15% | [6] 3.65%

CCOC(=O)c1c(N)[nH]c(SSc2[nH]c(N)c(C(=O)OCC)c2C(=O)OCC)c1C(=O)OCC
inactive: [1] 25.6% | [2] 3.85% | [3] 30.3% | [4] 13.7% | [5] 17.8% | [6] 20.3%

O=c1[nH]c(Nc2cccc(Br)c2)nc2nc[nH]c12
inactive: [1] -53.2% | [2] -8.65% | [3] -23.9% | [4] -45.4% | [5] -5.9% | [6] -37.5%

COC(=O)C(C)C1Sc2ccccc2NC1=O (stereo unspecified)
inactive: [1] 4.6% | [2] 1.85% | [3] -17.3% | [4] -4% | [5] -16.6% | [6] 2.6%

O=C(N/N=C\c1cc(=O)[nH]c(=O)[nH]1)c1ccccc1
inactive: [1] -18.1% | [2] -2.95% | [3] -11.5% | [4] -6.75% | [5] -14.2% | [6] 2.9%

Cc1[nH]ccc2c3ccc(=O)cc3n(S(=O)(=O)O)c12
inactive: [1] 10.7% | [2] -8.3% | [3] -1.45% | [4] 18.4% | [5] 16.8% | [6] -7.25%

CN1C/C(=C\c2ccc(N(C)C)cc2)C(=O)/C(=C/c2ccc(N(C)C)cc2)C1
inactive: [1] -17.6% | [2] -8.05% | [3] -2.2% | [4] -1.35% | [5] 4.05% | [6] -9.85%

CCCC(C)C1CCC(=O)CC1 (stereo unspecified)
inactive: [1] 5.85% | [2] 0.3% | [3] 0.75% | [4] -4.3% | [5] 1.95% | [6] -0.2%

O=C(Nc1ncnc2c1ncn2C1CCC(CO)O1)c1ccccc1 (stereo unspecified)
inactive: [1] -1.35% | [2] 2.15% | [3] 3.7% | [4] 7.45% | [5] 14% | [6] 16.9%

O=C1CCC(=O)N1Cc1ccccc1N=[N+]([O-])c1ccccc1CN1C(=O)CCC1=O
inactive: [1] -37.2% | [2] -14.7% | [3] 1.75% | [4] -0.55% | [5] -19.5% | [6] -15.9%

CCc1ccc(NC(=O)CCC(=O)O)cc1
inactive: [1] -1.15% | [2] -9.15% | [3] 4.75% | [4] -90.5% | [5] -4.9% | [6] -16.9%

COc1cc(N=Nc2ccccc2)cc(/C=N\NC(=S)Nc2cccc(C)c2)c1O
inactive: [1] 35.2% | [2] 19.9% | [3] 29.8% | [4] 24.9% | [5] -8.15% | [6] 39.7%

CSCCCNC(=O)c1csc(-c2csc(CCNC(=O)[C@@H](NSc3ccccc3[N+](=O)[O-])[C@@H](C)O)n2)n1
inactive: [1] 0.15% | [2] 6.05% | [3] 1.3% | [4] -22.1% | [5] 0.95% | [6] 18.9%

C[Si](C)(COC(N)=O)Cc1ccccc1
inactive: [1] -28.1% | [2] -12.6% | [3] -15.5% | [4] -1.2% | [5] -10.6% | [6] -32%

CC1=CC(=O)CC(C(C)C)C1 (stereo unspecified)
inactive: [1] 15.5% | [2] -7.5% | [3] 22.8% | [4] -5.95% | [5] 1.95% | [6] 5.2%

COc1ccc(-n2cc[n+](C)c2/C=N\O)cc1
inactive: [1] -3.1% | [2] 0.95% | [3] 3.2% | [4] -43.3% | [5] -31.8% | [6] -13.6%

COc1ccc(-c2c(-c3ccccc3)c(-c3ccccc3)nn2-c2ccccc2)cc1
inactive: [1] 45.2% | [2] 4.85% | [3] 34.8% | [4] 22.4% | [5] 2.5% | [6] 20.9%

O=C(NCc1ccccn1)c1ccccc1
inactive: [1] 17.5% | [2] 15.8% | [3] -4.45% | [4] -18.9% | [5] 17.1% | [6] 6.8%

COc1ccc(C23CCC(=O)N2CCS3)cc1 (stereo unspecified)
inactive: [1] -1.25% | [2] -20.3% | [3] -10.7% | [4] 8.15% | [5] 30% | [6] 2.8%

CC(C)=NNC(=O)COCC(=O)NN=C(C)C
inactive: [1] 0.25% | [2] -4.45% | [3] -1.35% | [4] -84.5% | [5] -22.9% | [6] 1.35%

[Cu+2].[NH-]C(CC(=O)O)C(=O)O.[NH-]C(CC(=O)O)C(=O)O (stereo unspecified)
inactive: [1] -35.3% | [2] -11.7% | [3] -13.7% | [4] 64.4% | [5] -61.3% | [6] -3.45%

CC(=O)Nc1ccc(C=O)s1
inactive: [1] -0.65% | [2] 6% | [3] -15.4% | [4] -36.2% | [5] 1.65% | [6] -0.4%

COc1ccc(C2OCC(C)O2)cc1OC (stereo unspecified)
inactive: [1] -13.4% | [2] 16.1% | [3] -8.2% | [4] -31.4% | [5] -31.4% | [6] -7.3%

CCCCC(=O)NC1=CC(=O)c2ccccc2C1=O
inactive: [1] 41.2% | [2] 30.4% | [3] 47.1% | [4] 29.6% | [5] 56.1% | [6] 45.8%

CCSCC1C=CC(n2cnc3c(N)ncnc32)O1 (stereo unspecified)
inactive: [1] -10.3% | [2] -29.2% | [3] -22.1% | [4] -0.25% | [5] 5.55% | [6] 10.1%

C/C=C(/C)C(C#N)(CCC)C(=O)OCC (stereo unspecified)
inactive: [1] 5.9% | [2] -12.4% | [3] -8.7% | [4] 3% | [5] -9.85% | [6] 11.3%

c1ccc(Cc2c[nH]c3ccccc23)cc1
inactive: [1] 9.45% | [2] -0.05% | [3] 9.4% | [4] -9.6% | [5] -1.85% | [6] 14.9%

O=C1CCCC/C1=C1/SC(=Nc2ccccc2)C(=Nc2ccccc2)N1c1ccccc1
inactive: [1] 21.2% | [2] 16.1% | [3] 16.2% | [4] 31% | [5] 19.1% | [6] 8.6%

COc1cc2c(c3[nH]cc(C(=O)O)c(=O)c13)NC(=O)CS2
inactive: [1] -47.1% | [2] -87.8% | [3] -16.9% | [4] -32.4% | [5] -2.85% | [6] -29.4%

O=C1CSC(c2cccc(Cl)c2)N1N1C(=O)CSC1c1cccc(Cl)c1 (stereo unspecified)
inactive: [1] 6.3% | [2] 19.4% | [3] -7.15% | [4] -0.6% | [5] 2.05% | [6] 13.4%
